Source: PubChem BioAssay
Shown are actives, neighbours in structure and some others; about 0.82% of the full set was active somewhere.
RTF Ca sens act: cardiac RTF calcium sensitization; IANBD-labeled TnC RTF fluorescence at EC20 calcium; 0% EC20 calcium, 100% full calcium; activation, % at 7.2 µM; AID 493008; P19429+P45379; actives 0.24% (n = 340,000);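 active = activation above the mean over all tested compounds plus 3 SD, cut at about 30% in these data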;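 note: rise in fluorescence read as greater calcium sensitivity of cardiac thin filaments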
eLon inh: E. coli protease La inhibition | actives 0.42% (n = 360,000) | AID 602123 | purified E. coli Lon protease, fluorescence polarization | P0A9M0 | inhibition, % at 7.94 µM; in the data active = inhibition above about 13%, passing the limit was not always enough;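 note: 0% = enzyme with probe and DMSO and 100% = no enzyme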
Cardiac RTF inh: cardiac RTF calcium desensitization. P19429+P45379. IANBD-labeled cardiac RTF, Ca2+ fluorescence. inhibition, % at 7.15 µM. actives 0.12% (n = 340,000). AID 493244;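 active = inhibition above the mean inhibition of all tested compounds plus 3 SD, cut at about 17% in these data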;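 note: assay run at fixed EC70 calcium of 1.6 mM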
Keap1 Nrf2 FP: Keap1-Nrf2 (human) interaction inhibition | Q14145 | Keap1 Kelch-Nrf2 peptide fluorescence polarization, 1536-well | inhibition, % at 9.4 µM | actives 0.15% (n = 340,000) | AID 504523; in the data active = inhibition above about 12%;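 note: human Keap1 Kelch domain with fluorescein labeled Nrf2 9mer peptide probe; 0% = neutral control wells and 100% = peptide positive control; higher means more block of Keap1 binding to Nrf2 peptide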
Target sequence (Q14145 whole entry, looked up, the tested form may be a part): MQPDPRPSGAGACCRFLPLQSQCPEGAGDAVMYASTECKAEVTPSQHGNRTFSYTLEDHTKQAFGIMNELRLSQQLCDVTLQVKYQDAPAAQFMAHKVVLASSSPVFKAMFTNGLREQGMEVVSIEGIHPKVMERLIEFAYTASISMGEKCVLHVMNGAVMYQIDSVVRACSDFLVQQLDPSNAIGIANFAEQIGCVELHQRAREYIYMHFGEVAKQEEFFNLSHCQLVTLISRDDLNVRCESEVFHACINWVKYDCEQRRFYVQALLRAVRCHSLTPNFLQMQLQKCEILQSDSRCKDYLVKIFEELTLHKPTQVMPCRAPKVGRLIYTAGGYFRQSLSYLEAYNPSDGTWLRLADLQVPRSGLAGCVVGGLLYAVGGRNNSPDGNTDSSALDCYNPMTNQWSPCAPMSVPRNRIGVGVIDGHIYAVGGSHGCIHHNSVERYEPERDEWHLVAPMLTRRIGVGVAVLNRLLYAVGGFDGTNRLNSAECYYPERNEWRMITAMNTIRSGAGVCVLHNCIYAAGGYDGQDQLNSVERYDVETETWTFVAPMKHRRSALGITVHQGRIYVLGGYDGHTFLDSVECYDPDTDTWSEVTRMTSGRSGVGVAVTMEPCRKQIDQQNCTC
C-LANA FP: KSHV C-LANA DNA binding inhibition | MBP-C-LANA/FAM-LBS DNA binding, fluorescence polarization | inhibition, % at 9 µM | actives 0.078% (n = 340,000) | AID 504423;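 active = highest replicate inhibition at or above 60% at 9 µM, even if other replicates fall short; inactive = all replicates below 60% inhibition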;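 note: 0% = neutral control wells and 100% = 4 µM acridine orange control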
eLon confirm: E. coli Lon inhibition confirmation | purified E. coli Lon, fluorescence polarization | shares compounds with eLon inh | actives 31% (n = 1,400) | inhibition, % at 7.94 µM | AID 602230; in the data active = inhibition above about 16%;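 note: 0% = enzyme with probe and DMSO and 100% = no enzyme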
* marks the source's active call; other numbers are inactive results; nt = no result given.

SMILES	RTF Ca sens act	eLon inh	Cardiac RTF inh	Keap1 Nrf2 FP	C-LANA FP	eLon confirm
CCn1c(CCC(=O)N(C)CC(=O)Nc2cccc(F)c2)nc2cc(S(=O)(=O)N(C)C)ccc21	-6	15*	-4	-5	3	5
Cc1noc(C)c1-c1ccc(C(=O)NCCC(F)(F)F)c2occc12	nt	-9	nt	nt	nt	nt
O=C(CNC(=O)c1ccc(Br)o1)NNC(=O)c1ccccc1	-10	96*	-4	-6	0	4
Cc1nc2ccccc2c(=O)n1CCc1ccccc1	-4	5	-7	-1	-2	nt
CCCCN1C(=O)C(CC(=O)NCc2cccc3ccccc23)CC(C(=O)N2CCCCCC2)=C1C (stereo unspecified)	nt	-2	nt	nt	nt	nt
CC(CC(c1ccccc1)N1CCc2ccccc2C1)=NO (stereo unspecified)	nt	-9	nt	nt	nt	nt
CC(OC(=O)C1=COCCO1)C(=O)NC1CCCCC1 (stereo unspecified)	nt	-7	nt	nt	nt	nt
CC(=O)N1N=C(c2ccc(C)cc2)CC1c1ccco1 (stereo unspecified)	13	5	7	-7	1	nt
CCOC(=O)c1c(C(C)(C)C)oc2ccc(O)cc12	-4	20*	1	-2	2	2
Cc1cc2ncn(-c3ncccc3[N+](=O)[O-])c2cc1C	3	25*	3	1	0	1
C=C[C@]1(C)C=C2C(=O)[C@@]3(O)OC(=O)[C@@]4(CCCC(C)(C)[C@H]34)[C@@]2(O)CC1	nt	11	nt	nt	nt	nt
COc1cccc(Cn2c3ccc(NC(=O)CCc4ccc(F)cc4)cc3c(=O)n2C)c1	nt	-2	nt	nt	nt	nt
CCCCNC(=O)C1(C)CCN1C(=O)c1ccc(OC)c(F)c1 (stereo unspecified)	nt	16*	nt	nt	nt	-7
c1ccc2c(c1)CCN(C1=Nc3cccc4cccc1c34)C2	0	35*	-5	1	2	106*
CCOC(=O)[C@]12CCCC=C1N(Cc1ccc3c(c1)OCO3)C(=O)[C@H](CC(=O)N1CCC(c3ccccc3)CC1)C2	nt	-2	nt	nt	nt	nt
CC(OC(=O)/C(C#N)=C/c1ccc(N(C)C)cc1)C(=O)NCc1ccco1 (stereo unspecified)	15	12	-7	-1	6	nt
Cc1ccc(/C=C/C(=O)NCCCN2CCN(CCCNC(=O)/C=C/c3ccc(C)o3)CC2)o1	-1	27*	-2	-1	-1	-3
CCn1c(CC(=O)Nc2ccccc2F)nnc1SCC(=O)NC1CCCC1	-5	17*	-3	5	1	5
COc1ccc2c(CC(=O)Nc3nc(C)cs3)coc2c1	-2	-1	6	0	1	nt
O=c1cc(-c2ccccc2Cl)oc2ccc([N+](=O)[O-])c(O)c12	-5	6	-4	-5	0	nt
CCOc1ccccc1OCC(=O)Nc1cccc(S(=O)(=O)N2CCCCCC2)c1	4	60*	-2	-4	-1	-6
NC(=O)CC(NC(=O)Cc1cccc2ccccc12)c1ccc(NCc2ccc(F)cc2)c([N+](=O)[O-])c1 (stereo unspecified)	-4	-8	-14	-2	0	nt
CC1=NN(c2ccccc2)C(=O)C1CCC#N (stereo unspecified)	nt	24	nt	nt	nt	nt
C=CC(=O)Nc1cccc(Nc2nc(N[C@H]3CC[C@H](N(C)C)CC3)nc3c2ncn3C(C)C)c1	0	-1	-20	-4	-20	nt
N=C1/C(=C/c2coc3ccccc3c2=O)C(=O)N=C2SC(c3ccco3)=NN12	nt	-326	nt	nt	nt	nt
SMILES	RTF Ca sens act	eLon inh	Cardiac RTF inh	Keap1 Nrf2 FP	C-LANA FP	eLon confirm
CCCCc1nc2cc(C(=O)N3CCN(c4cnccn4)CC3)ccc2o1	2	85*	-11	0	-1	-1
COc1ccc(S(=O)(=O)N2CCCCC2c2cc(C(=O)NCc3ccccc3)no2)cc1 (stereo unspecified)	nt	-5	nt	nt	nt	nt
CC(OC(=O)c1cccc(O)c1)C(=O)N(C)Cc1ccccc1 (stereo unspecified)	0	7	-12	-3	-1	nt
CCc1cccc(CC)c1N1C(=O)C2=C(SCCCS2)C1=O	nt	180*	nt	nt	nt	160*
Cc1ccc(C(=O)Nc2nc(=O)n(C(=O)c3ccccc3C)s2)cc1	-3	19*	3	0	2	31*
CCCCn1c(NC(C)=O)c(C#N)c2nc3ccccc3nc21	-2	23*	-3	-2	1	-9
COc1ccccc1CN(C)C[C@@H]1OCc2cnnn2CCCC(=O)N([C@@H](C)CO)C[C@H]1C	nt	8	nt	nt	nt	nt
O=C1C2C3c4ccccc4C(c4ccccc43)C2C(=O)N1Cc1ccco1 (stereo unspecified)	2	20*	3	-8	5	4
COc1ccccc1-c1ccc2c(c1)C(C)(Cc1ccc(F)c(Cl)c1)C(=O)N2 (stereo unspecified)	nt	16*	nt	nt	nt	-8
CN(C)CCCNC(=O)c1cccc(-c2cnc3cccnn23)c1	nt	8	nt	nt	nt	nt
COc1cc(OC)cc(C(=O)N[C@H](C(=O)OCn2nnc3ccccc3c2=O)C(C)C)c1	1	16*	-3	-7	-1	-8
O=C(c1ccc2c(c1)CCN2S(=O)(=O)c1ccccc1)N1CCN(c2ccccc2F)CC1	-2	18*	2	-2	-1	4
N#Cc1cccc(-c2csc(C(O)c3ccc(F)cc3)n2)c1 (stereo unspecified)	nt	-1	nt	nt	nt	nt
Cc1cc(C)cc(C(O)c2ncc(-c3cccc(F)c3)[nH]2)c1 (stereo unspecified)	nt	-7	nt	nt	nt	nt
CCCCN1CCCCC1(C)C(=O)NCc1cccs1 (stereo unspecified)	nt	-15	nt	nt	nt	nt
c1ccc(C2OC3c4cccc5cccc(c45)C3N2c2ccccc2)cc1 (stereo unspecified)	6	56*	2	-3	2	2
Cc1c(NC(=O)c2cc(Br)ccc2Cl)cccc1-n1cnnn1	-3	20*	3	-7	1	-4
CC(=O)n1nc(-c2ccc(C)cc2)nc1NCc1ccc(F)cc1	4	18*	-5	4	-2	2
O=C(Nc1ccc(OCC(=O)N2CCOCC2)cc1)c1ccccc1Cl	-6	22*	-3	-5	1	0
[O-][n+]1cc(Cl)cc(Cl)c1	nt	-4	nt	nt	nt	nt
COc1cccc(C(=O)NCCS(=O)(=O)N2CCN(c3ccccc3)CC2)c1OC	nt	12	nt	nt	nt	nt
O=Cc1ccc2noc(-c3ccc(F)cc3)c2c1	9	20*	-4	-12	9	110*
Cc1ccc(S(=O)(=O)N2[C@H](c3cccc(Cl)c3)CC(=O)[C@@H]3CN(S(=O)(=O)c4ccccc4C)[C@H](c4ccc(Cl)cc4)C[C@@H]32)cc1	nt	-3	nt	nt	nt	nt
Cc1onc(-c2ccccc2Cl)c1C(=O)NCc1ccc2c(c1)cc(C)n2C	2	36*	-4	-2	0	15
COc1ccc(CCNC(=O)CCNC(=O)c2ccco2)cc1OC	-4	22*	4	-1	0	-4
CN1C(=O)c2cccc3c(S(=O)(=O)N(C)C)ccc1c23	6	0	-3	0	-1	nt
O=C(CCS(=O)(=O)Cc1ccccc1F)N1CCc2ccccc2C1	11	18*	0	-3	0	-17
C[C@@H](O)CC(=O)O	4	8	15	-6	-3	nt
CC(=O)N1CCc2c(sc(NC(=O)C3CCCN3S(=O)(=O)c3cccs3)c2C(N)=O)C1 (stereo unspecified)	17	40*	-15	0	25	14
